Only some compounds are listed: those with a hit (about 2.3% of all), similar ones and a draw of the others.
FBPA coupling cs – counter-screen for Giardia aldolase inhibitors: coupling enzyme system; 290,000 compounds, 0.67% hits; activity change, negative = inhibition, % at 58.2 µM, hits read low; coupling enzyme system counterscreen, AmpLite Red fluorescence; AID 2472; in the data active = activity change below about -30%
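Fluorescence at 525 nm excitation and 598 nm emission measured inhibition of the coupled detection system without aldolase. Compounds (at 57.5 uM final) were preincubated 10 min at room temperature with coupling enzyme reagent before a 20 min substrate/AmpLite Red step.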
Tau fibril ThT – inhibitors of human tau fibril formation, thioflavin T binding; 270,000 compounds, 2.1% hits; P10636; recombinant tau K18 P301L, heparin-induced fibrillization, ThT fluorescence; Potency, µM (top dose mostly 57.4 µM), actives largely listed as inhibitors; note: nearly all actives have a fitted effect of over 55% in size
Target sequence (P10636 561-689 P618L limits assumed): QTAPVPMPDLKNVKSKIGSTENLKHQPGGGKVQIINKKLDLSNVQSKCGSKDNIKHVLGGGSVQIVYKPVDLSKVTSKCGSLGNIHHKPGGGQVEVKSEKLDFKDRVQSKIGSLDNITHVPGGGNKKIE
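Fibril formation assay: tau K18 P301L at 15 uM with trace Alexa 594 label, heparin inducer 20 uM, pH 7 sodium acetate buffer, 37 C for 6 hr; endpoint ThT signal.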
Tau fluor cs – counter-screen for tau fibril formation inhibitors; Potency, µM (doses to about 57.7 µM); tau K18 P301L Alexa594 fluorescence, heparin fibrillization; 280,000 compounds, 0.93% hits; note: nearly all actives have a fitted effect of over 55% in size
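Human tau K18 P301L (15 uM unlabeled, 0.24 uM Alexa 594-labeled) in 100 mM sodium acetate pH 7 with 20 uM heparin, 6 hr at 37 C. ThT 30 uM added, 1 hr ambient; Alexa 594 FP and total fluorescence read at 555/632 nm.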
USP1 inh – USP1/UAF1 (human) deubiquitinase inhibition | AID 743255 | 390,000 compounds, 0.23% hits | recombinant USP1/UAF1, Ub-Rhodamine cleavage fluorescence | Potency, µM (titrated, usually from 57.1 µM), most hits filed as inhibitors; note: nearly all actives have a fitted effect of over 60% in size
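Step one: compound is pinned into 1nM USP1/UAF1 in HEPES pH 7.8 buffer with TCEP. Step two: 15 min room-temperature incubation. Step three: Ub-Rho (150nM final) starts cleavage, tracked by fluorescence over six one-minute reads.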
Tau fibril FP – blocks human tau fibril formation measured by polarization | P10636 | K18 P301L tau heparin fibrillization, Alexa594 FP, 6 h | Potency, µM (doses to about 57.7 µM), usual class: inhibitors | 280,000 compounds, 0.39% hits | AID 1468; note: nearly all actives have a fitted effect of over 55% in size
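Compound effects on tau fibrillization are measured by Alexa 594 fluorescence polarization (ex 555, em 632 nm). K18 P301L tau is used at 15 uM with 0.24 uM labeled tracer, and 20 uM heparin induces aggregation over 6 hr at 37 C.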
Numbers stand for hits; - = inactive; ? = inconclusive; . = not tested or not shown; ! = a repeat was not active; [ ] = dose if it differs, or a comment. Unless noted, calls come from the whole dose curve; as a rule, active = well fitted curve in the direction sought with a large enough effect; inconclusive = small, poorly fitted or top-dose-only effect, or another doubt; inactive = no such curve, though single readings can be large; an effect the other way counts as inactive or inconclusive.

SMILES | FBPA coupling cs | Tau fibril ThT | Tau fluor cs | USP1 inh | Tau fibril FP
O=C1c2ccccc2C(=O)N1/N=C/c1ccc(O)c(O)c1O | -68 | 4µM | ? | ? | 6.3µM
CSc1ccc(CCNC(=O)c2csc3c2CCCCC3)cc1 | . | - | - | - | -
CCN(CC)S(=O)(=O)c1ccc2[nH]cc(C(=O)NC3CC3)c(=O)c2c1 | - | . | . | - | .
Cc1nc(N)sc1-c1csc(Nc2ncccn2)n1 | - | 3.98µM | - | ? | -
CC1(C)CCC2=C(O1)c1ccccc1C(=O)C2=O | -56 | 13µM | - | . | ?
CCOC(=O)C1=C(Cc2ccc(Cl)cc2)C(=O)c2ccccc2C1=O | -37 | 14µM | ? | ? | ?
O=C(Nc1sc(-c2ccccc2)cc1C(=O)O)c1ccccc1 | - | 12.6µM | ? | ? | -
Cc1nn2c(NC(C)C)c3c(nc2c1-c1ccccc1)CCC3 | - | 28µM | ? | - | ?
CN1C(=O)/C(=C2\SC(N3CCCCCC3)=NC2=O)c2ccccc21 | - | 12.6µM | ? | - | -
COc1c(C=O)c(O)cc2c1C(=O)c1ccccc1C2=O | . | 7.9µM | ? | . | ?
COc1cccc(N=Nc2c(N)[nH]n3c(=O)cc(-c4ccccc4)nc23)c1 | - | 4µM | ? | - | -
Nc1c(CNCc2nnn(Cc3ccccc3)c2N)nnn1Cc1ccccc1 | . | . | . | - | .
CCCCn1c(NS(=O)(=O)c2ccccc2)c(S(=O)(=O)c2ccc(C)cc2)c2nc3ccccc3nc21 | -32 | ? | - | 28µM | -
C=C(C)COc1ccc(-c2[nH]ncc2Oc2ccccc2OC)c(O)c1 | - | ? | 14.1µM[quencher] | - | ?
O=C(Nc1ccc(S(=O)(=O)N(Cc2ccccc2)c2ccccc2)cc1)c1ccc(F)cc1 | . | - | ? | - | 10µM
CCC(=O)Nc1cccc2c1C(=O)N(C)C2=O | - | - | - | - | ?
COc1cc(NC(=O)c2ccc([N+](=O)[O-])o2)ccc1NC(=O)c1cccs1 | - | ? | - | - | -
COc1ccc(OC)c(N=c2ssnc2Cl)c1 | - | 11.2µM | - | - | ?
COc1ccc(-c2nc3cc(NC(=O)COc4ccccc4C)ccc3o2)cc1 | . | ? | - | ? | -
Cc1ccc2c(c1)N(C(=O)N1CCC(C(=O)NC3CCCCCC3)CC1)CCO2 | . | - | ? | - | -
O=c1[nH]nc(Cc2ccc(-c3cccc(Cl)c3)o2)c2ccccc12 | - | - | - | - | -
Cc1[nH]c2ccc3ncccc3c2c1C | -39 | - | - | - | -
COc1ccc(/C=C(\C#N)C(=O)N2COCC2(C)C)cc1 | - | . | . | - | .
Cc1ccccc1N=C1NC(=O)/C(=C/c2cccn2C)S1 | - | ? | - | - | -
O=C(Cn1c(-c2cccs2)cc2ccccc21)N1CCN(c2ccc(Cl)cc2)CC1 | . | - | - | - | -
SMILES | FBPA coupling cs | Tau fibril ThT | Tau fluor cs | USP1 inh | Tau fibril FP
COc1ccc(OC(=O)/C=C/c2ccc([N+](=O)[O-])cc2)cc1 | - | . | . | - | .
Cc1ccc2oc(C(=O)NCC3CCOCC3)c(C)c2c1 | . | . | . | - | .
CCOC(=O)c1sc2nc3c(SCC(=O)O)cc(C(=O)c4cc(F)ccc4O)cn3c(=O)c2c1C | - | 12.6µM | - | - | -
O=C(N/N=C/c1cc2c3c(c1O)CCCN3CCC2)c1ccccc1O | - | 12.6µM | 11.2µM[quencher] | ? | -
CCC(=O)Nc1nc(C)c(-c2csc(Nc3ccc(S(=O)(=O)Nc4cc(C)on4)cc3)n2)s1 | - | - | - | . | -
Cc1ccc2onc(CC(=O)N3CCN(c4ccc(F)cc4)CC3)c2c1 | . | - | - | - | -
COc1ccc(NS(=O)(=O)c2ccc3nc(COc4ccc5ccccc5c4)[nH]c3c2)cc1 | - | - | - | - | -
Cc1nnc(C)c2c(C)n(-c3ccccc3N)c(C)c12 | -40 | ? | - | - | -
N#CC1=C2SCN(C3CCCCC3)CN2C(=O)CC1c1ccc(Cl)cc1 (centres undefined) | . | 28.2µM | - | - | ?
Cn1c(=O)n(C)c2cc(NS(=O)(=O)c3cccs3)ccc21 | - | - | - | - | -
C=CCNc1nc(-c2ccc([N+](=O)[O-])cc2)cs1 | - | 7.08µM | - | - | -
CN(C)c1ccc(N=Nc2ccccc2C(=O)OCC(=O)N2CCCC2)cc1 | - | 13µM | - | - | -
CCC(=O)N(C1=C(NC(C)C)C(=O)c2ccccc2C1=O)C(C)C | -34 | ? | - | ? | -
CN(C)c1cncc(C(=O)O)c1 | -55 | - | - | - | -
CC(Oc1ccc(Cl)cc1Cl)c1nc(-c2ccc(NC(=O)c3cccnc3)cc2)no1 (centres undefined) | - | - | ? | - | 16µM
Oc1c(N=Nc2ccccn2)ccc2ccccc12 | - | 4.5µM | ? | - | ?
CCCCN1C(=O)/C(=C/C=C2\N(C)c3ccccc3C2(C)C)SC1=S | - | 6.31µM | - | . | ?
OC(CNCC1CCCO1)Cn1c2ccc(Cl)cc2c2cc(Cl)ccc21 (centres undefined) | - | ? | ? | - | ?
[O-]/C(=C(\C(=S)Nc1cccc2ccccc12)[n+]1ccccc1)c1ccc(OC(F)F)cc1 | -40.5 | ? | - | - | -
CCCn1c(O)c(N=Nc2ccc3ccccc3n2)c2ccccc21 | - | 12.6µM | - | - | -
COc1ccc(NC(=O)c2c(-c3ccc(C)cc3)nnc3ccccc23)cc1OC | . | - | - | - | -
CCOC(=O)/C(=C/c1ccc(N2CCC(c3ccccc3)=N2)cc1)C(C)=O | - | ? | 15.8µM[quencher] | 4.47µM | -
C=Cc1ccc(Cn2c(C(=O)O)c(CNCc3ccc(F)cc3)c3ccc(C)cc32)cc1 | . | - | - | - | -
COc1ccccc1N1CCN(S(=O)(=O)c2cccs2)CC1 | - | - | - | - | -
O=C(/C=C/c1ccc2c(c1)OCO2)c1ccccc1 | - | - | - | . | -
COC(=O)c1c(C)[nH]c(C)c1C(=O)c1ccccc1Cc1ccccc1 | - | - | ? | - | ?
COc1ccc(-c2nc(SCC(=O)Nc3nccs3)c(-c3ccc(Cl)cc3)[nH]2)cc1 | - | - | - | - | -
CN(C(=O)CSc1ncnc2sc3c(c12)CCC3)C1CCS(=O)(=O)C1 (centres undefined) | . | . | . | - | .
COc1ccc2c(c1)-c1nc(NC(=O)c3cccs3)sc1CC2 | - | ? | ? | - | -
